Each molecule was assayed against Calmodulin-1 (Homo sapiens) (UniProt P0DP23) (assay: small molecules binding Ca-loaded calmodulin-1 – biochemical, small-molecule microarray, Cy5-labelled CALM1, plus calcium, artefact control for SMM control-protein annotation, profiling panel (AID 1112;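 also: score merges spot fluorescence with signal to noise from triplicate slides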)). Settings: Cy5-CALM1 binding fluorescence, higher = more signal.
With `COC(=O)[C@H]1N=C(c2ccc(OCCCO)cc2)O[C@H]1c1ccccc1CN=[N+]=[N-]` the composite z-score was 0.516.
`C[N+](C)(C)CCCCNC(=O)[C@H]1C[C@H]2C(=O)NCC(=O)N2[C@H]1c1ccc(O)cc1` showed a composite z-score of -0.966.
`CN(C)CCCCCCNC(=O)[C@@H]1C[C@@H]2C(=O)NCC(=O)N2[C@@H]1c1ccc(O)cc1` gave a composite z-score of -1.89.
Work on `COc1ccc(C#Cc2ccc3c(c2)[C@]2(C(=O)N3)[C@H](c3ccc(OCCO)cc3)N3[C@H](c4ccccc4)[C@H](c4ccccc4)OC(=O)[C@H]3[C@@H]2C(=O)N2CCN(c3ncccn3)CC2)cc1` yielded a composite z-score of 0.722.
Molecule `[N-]=[N+]=NCc1ccccc1[C@H]1OC(c2ccc(OCCCO)cc2)=N[C@@]1(Cc1ccccc1)C(N)=O` has a composite z-score of 0.995.
Work on `C#CCOC(=O)N[C@H](C=CCCCC)c1ccccc1` yielded a composite z-score of 0.368.
With `COc1cccc(C[C@H]2C[C@@H](CO[Si](C(C)C)(C(C)C)C(C)C)N3C(=O)[C@]4(C(C)=O)O[C@]23[C@H]2C(=O)N(C)C(=O)[C@H]24)c1` the composite z-score was -0.23.
With `C=C(COC)/C(=C/C[C@@H](OC(=O)c1ccncc1)c1cccc(OCCO)c1)c1cc(C(=O)OC)ccc1OC` the composite z-score was -0.698.
`C[N+](C)(C)CCCC[C@@H]1NC(=O)[C@@H]2C[C@H](C(=O)NCCCCCNC(=O)CS)[C@H](c3cccc(OCCO)c3)N2C1=O` gave a composite z-score of 0.581.
With `CCCCCCCCCCC(O)C1C=CC2C(=O)NC(=O)C2N1Nc1ccccn1` (stereo unspecified) the composite z-score was 0.945.
`CCOC(=O)C[C@H]1[C@H](OC(=O)c2ccc(C(=O)c3ccccc3)cc2)[C@@H](NC(=O)C2CCCCC2)c2cc(OCCCO)ccc2N1C(=O)Cc1ccc(OC)cc1` gave a composite z-score of 0.304.
Molecule `COc1ccc([Si](C)(C)[C@@H]2[C@@H](CCO)O[C@]3(C(=O)N(Cc4ccc(N5C(=O)c6ccccc6Oc6ccccc65)cc4)c4ccccc43)[C@H]2C)cc1` has a composite z-score of 0.751.
Work on `O=C1O[C@@H](c2ccccc2)[C@@H](c2ccccc2)N2[C@@H](c3ccc(O)cc3)[C@]3(C(=O)Nc4ccc(C#CC5(O)CCCCCC5)cc43)[C@@H](C(=O)N3CCN(c4ncccn4)CC3)[C@H]12` yielded a composite z-score of 0.137.
Molecule `COCCCNC(=O)[C@@]1(C)c2ccccc2C(=O)N(c2ccc(C)cn2)[C@H]1c1ccc(CO)cc1` has a composite z-score of -1.12.
For `COc1ccc([Si](C)(C)[C@H]2[C@H](CCO)O[C@@]3(C(=O)N(Cc4cccc(N5CCOC5=O)c4)c4ccccc43)[C@@H]2C)cc1`, the composite z-score was -0.207.
`O=C(N1CCOCC1)[C@@]1(CCS(=O)(=O)c2ccccc2)COC(c2ccc(OCCCO)cc2)=N1` was tested, and the composite z-score was 0.0541.
In the case of `COCCOC(=O)N1C(=O)[C@@]2(c3cc(C#Cc4ccc(OC)cc4)ccc31)[C@H](C(N)=O)[C@H]1C(=O)O[C@H](c3ccccc3)[C@H](c3ccccc3)N1[C@@H]2c1ccc(OCCO)cc1`, the composite z-score is reported as -0.454.
Work on `C=C[C@H](C)[C@H](OC(=O)Nc1ccc(SC)cc1)c1ccc(O)c2ccccc12` yielded a composite z-score of 0.273.
In the case of `C=C(CCCC)/C(=C/C[C@H](OC(=O)c1ccncc1)c1ccc(CO)o1)c1cc(C(=O)OC)ccc1OC`, the composite z-score is reported as -0.324.
Molecule `CN1C(=O)C2C=CC(C(O)c3cccc4ccccc34)N(NC(=O)OC(C)(C)C)C2C1=O` (stereo unspecified) has a composite z-score of 1.43.
For `COc1cc2c(cc1OC)CN(C(=O)[C@@H]1[C@H]3C(=O)O[C@H](c4ccccc4)[C@H](c4ccccc4)N3[C@H](c3ccc(OCCO)cc3)[C@@]13C(=O)Nc1ccc(C#CCCO)cc13)CC2`, the composite z-score was 1.01.
Work on `NCCCCCCNC(=O)[C@H]1C[C@H]2C(=O)N3CCC[C@H]3C(=O)N2[C@H]1c1ccc(O)cc1` yielded a composite z-score of 0.102.
With `C[C@H]1NC(=O)C([C@@H](C)OCc2ccccc2)NC(=O)[C@@]23C(=O)N[C@@H](Cc4ccccc4)C2[C@H](C)[C@@]2(C)O[C@H]2C3/C=C/CC/C=C/CNC1=O` (stereo partly specified) the composite z-score was -0.377.
In the case of `O=C1O[C@@H](c2ccccc2)[C@@H](c2ccccc2)N2[C@@H](c3ccc(O)cc3)[C@]3(C(=O)Nc4ccc(C#CC5=CCCCC5)cc43)[C@@H](C(=O)Nc3nc4ccccc4s3)[C@H]12`, the composite z-score is reported as -0.18.
For `CC(C)(C)N1CC=CC23O[C@@H]4C=CCCOC(=O)C4[C@H]2C(=O)N(CCCO)[C@@H]3C1=O` (stereo partly specified), the composite z-score was -0.97.
For `CN(C)CCCCNC(=O)[C@H]1C[C@H]2C(=O)N[C@@H](CCCC[N+](C)(C)C)C(=O)N2[C@H]1c1cccc(OCCO)c1`, the composite z-score was -0.166.
For `CCCCC(CC)C(O)C1C=CC2C(=O)NC(=O)C2N1Nc1ccccn1` (stereo unspecified), the composite z-score was 0.431.
Molecule `C[N+](C)(C)CCCCCCNC(=O)[C@@H]1C[C@@H]2C(=O)NCC(=O)N2[C@@H]1c1cccc(OCCO)c1` has a composite z-score of -0.359.
In the case of `CCCCC=C[C@@H](NC(=O)CCc1ccccc1)c1ccccc1`, the composite z-score is reported as 0.57.
Molecule `C[N+](C)(C)CCCCCCNC(=O)[C@H]1C[C@H]2C(=O)N3CCC[C@H]3C(=O)N2[C@H]1c1cccc(OCCO)c1` has a composite z-score of -1.14.
In the case of `COc1cccc(C)c1NC(=O)O[C@H]1[C@H](OC(=O)Nc2ccccc2)[C@H](OC(=O)Nc2ccccc2)[C@@H](OC)O[C@@H]1CO`, the composite z-score is reported as 0.645.
`CC(C)NC(=O)[C@@]1(Cc2ccccc2I)c2ccccc2C(=O)N(Cc2ccccc2C(F)(F)F)[C@H]1c1ccc(CO)cc1` showed a composite z-score of 0.377.
With `COCCCNC(=O)[C@@]1(Cc2ccccc2CN=[N+]=[N-])N=C(c2ccc(OCCCO)cc2)O[C@H]1c1ccccc1N=[N+]=[N-]` the composite z-score was 1.
With `C=C(C)[C@@H]1CC=C(C(O)C2C=CC3C(=O)N(C4CCCCC4)C(=O)C3N2Nc2ccc(OC)cc2)CC1` (stereo partly specified) the composite z-score was 0.417.
With `C=CCC(OC(C)=O)[C@@H]1[C@@H](N(Cc2ccc(-c3ccccc3)cc2)C(=O)Cc2ccc(OC)cc2)c2cc(OCCCO)ccc2N1C(=O)c1ccc(-c2ccccc2)cc1` (stereo partly specified) the composite z-score was 0.807.
For `CC(C)=CCCC(C)=CC(O)C1C=CC2C(=O)N(c3ccccc3)C(=O)C2N1Nc1ccc([N+](=O)[O-])cc1` (stereo unspecified), the composite z-score was 0.512.

Reference: PubChem BioAssay
